This excerpt belongs to a sample that is enriched for hits.
Lassa entry inh: qHTS for Inhibitors of binding or entry into cells for Lassa Virus; Lassa virus pseudotype entry inhibition, cell reporter; Potency, µM (series often up to 37.9 µM), inactives show top-dose activity change, negative = inhibition, usual class: inhibitors; 1.2% of 300,000 active; calls by dose curve; tested in HEK293 cells; further: potency means the concentration at half of the fitted maximal effect; on the % scale 0 is the no-effect control and ±100 the full control effect; nearly all actives have a fitted effect of over 50% in size
Shiga inhibitor: A qHTS for Small Molecule Inhibitors of Shiga Toxin; Vero cells, Shiga toxin protein synthesis inhibition reporter; inhibition, % at 38.7 µM; 9.2% of 290,000 active; AID 2315, 2010; in the data active means inhibition mostly above about 28%, no sharp cut-off; inactive means mostly below about 43%; further: 0% is about no effect
AMA1 RON2 block: qHTS for Inhibitors of AMA1-RON; Towards Development of Antimalarial Drug Lead: Primary Screen; Plasmodium falciparum AMA1 (3D7) - RON2 peptide interaction; AlphaScreen AMA1-biotinylated RON2 peptide binding; Potency, µM (doses to about 58.2 µM), without a hit: at the top dose activity change, negative = inhibition, actives largely listed as inhibitors; 0.2% of 360,000 active; AID 720542, 2013; active means well fitted inhibition curve with a large enough effect; inconclusive means small, poorly fitted or top-dose-only effect; inactive means no such curve, though single readings can be large or run the other way;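 further: potency means the concentration at half of the fitted maximal effect; 0% = vehicle wells and -100% = peptide control; nearly all actives have a fitted effect of over 45% in size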
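AMA1 (3D7) with his tag at 25 nM final met compounds first, then biotinylated RON2 peptide at 25 nM; detection used donor plus acceptor beads, 10 µg/mL apiece, read by AlphaScreen after 30 min at room temperature.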
Marburg entry inh: qHTS for inhibitors of binding or entry into cells for Marburg Virus. Marburg virus pseudotyped entry inhibition, cell reporter. 1.8% of 300,000 active. Potency, µM (top dose mostly 37.8 µM), without a hit: top-dose activity change, negative = inhibition, hits mostly inhibitors; calls by dose curve; tested in HEK293 cells; further: potency means the concentration at half of the fitted maximal effect; on the % scale 0 is the no-effect control and ±100 the full control effect
Cycloheximide cs: Cycloheximide Counterscreen for Small Molecule Inhibitors of Shiga Toxin. cell reporter, cycloheximide protein synthesis inhibition counterscreen. max response, %. 12% of 300,000 active. AID 2314, 2010; in the data active means max response mostly above about 13%, no sharp cut-off; inactive means mostly below about 14%; further: read at 38.3 µM for the half of the compounds with a filed dose; 0% is about no effect
An asterisk follows results filed as active; ? = inconclusive; . = not tested or not shown; [ ] = dose if it differs, or a comment.

SMILES | Lassa entry inh | Shiga inhibitor | AMA1 RON2 block | Marburg entry inh | Cycloheximide cs
COc1ccc(-n2c(O)c(/C(C)=N/N3CCCCCC3)c(=O)[nH]c2=O)cc1 | 2.24µM* | 7.2 | 7.2% | ? | -1.2
CC(C)CNC(=O)C(=O)NCC1OCCN1S(=O)(=O)c1cccs1 (stereo not given) | 0.3% | . | -9.5% | ? | .
O=[N+]([O-])c1ccc(Sc2cccc3cccnc23)cc1 | 7.2% | 64.7* | -21.8% | -18.5% | 25.6*
Cn1ccc(C(=O)OCC(=O)c2ccccc2)n1 | 18.5% | 59.5 | -5.0% | 4.3% | 16.9*
COc1ccc(/C(N)=N/OC(=O)CCCN2C(=O)c3ccccc3C2=O)cc1OC | 6.8% | 17.2 | -6.4% | -10.7%[46.1 µM] | -3.0
COCC1CCN(C(=O)c2ccc3oc(CCCc4ccccc4)nc3c2)C1 (stereo not given) | 4.9% | 39.3 | 2.8% | -16.1% | 28.7*
CCOc1ccc(-n2cc(-c3ccccc3)c3c(N4CCN(c5ccccc5OC)CC4)ncnc32)cc1 | 14.3%[46.1 µM] | . | . | . | .
CC(C)(C)Nc1nc2ccc([N+](=O)[O-])cc2o1 | 15.2%[46.1 µM] | 34.8 | -5.5% | 2.8%[46.1 µM] | 18.7*
C=CCN1c2ccccc2[C@]23CCC(=O)N(Cc4cc(OC)c(OC)c(OC)c4)C2=NC(C(=O)OC)=C(C(=O)OC)[C@H]13 | . | . | . | -6.7%[14.2 µM] | .
Nc1cc(Cl)nc(N/N=C/c2c(O)ccc3ccccc23)n1 | ? | 116.4* | 21.6% | ? | 26.3*
Cc1cc(C)n2nc(C(=O)N3CCCC(Nc4ccc(F)c(F)c4)C3)cc2n1 (stereo not given) | 3.2% | 0.9 | 9.4% | 4.3% | -2.0
Cc1ccc(SC2=C(N(C)C)C(=O)c3ccccc3C2=O)cc1 | ? | . | 8.91µM* | ? | .
COCC(=O)Nc1ccc2nc3n(c(=O)c2c1)CCCCC3 | . | 12.6 | -11.4% | . | 12.4*
COc1cc(OC)nc(-n2ncc(Br)c(Br)c2=O)n1 | 1.26µM* | -24.1 | 4.3% | 1.64µM* | -8.5
Cc1cccc(-n2ncc3c(N4CC(C)CC(C)C4)ncnc32)c1 (stereo not given) | . | 79.5* | 1.2% | . | 39.2*
Cc1cc(C)n(CC(=O)N/N=C/c2cccs2)n1 | ? | 79.0* | -0.4% | 9.3% | 39.7*
O=C(c1cc2c(s1)CCCC2)n1cccn1 | 19.7% | 9.4 | 8.2% | ? | 18.2*
Cc1ccc2nc(N(CCN(C)C)C(=O)c3ccc4c(c3)OCCO4)sc2c1 | 1.2%[46.1 µM] | 64.1 | -3.8% | -9.4%[46.1 µM] | 34.7*
N#CC1(c2ccc(NC(=O)c3ccccc3F)cc2)CCCC1 | ? | 62.3* | 53.0% | ? | 44.8*
Nc1ncccc1OCc1ccc(Cl)c(Cl)c1 | ? | 56.0* | ? | -1.5%[46.1 µM] | 47.1*
Cc1ccc(NC(=O)C2CCCCC2)c(O)c1 | . | 40.5 | . | . | 20.9*
O=C(NNC(=O)c1sccc1-n1cccc1)c1cccs1 | . | -5.6 | 29.7% | . | -5.9
Cc1cccc(NC(=O)c2ccc(N3CCCCC3)c([N+](=O)[O-])c2)n1 | ? | 68.7* | ? | ? | 46.0*
Cc1cccc(Nc2ccc([N+](=O)[O-])cc2C(=O)O)c1 | 7.9% | -6.5 | -3.3% | ? | 28.1*
COC(=O)c1cc(NC(=O)c2cc3sccc3n2Cc2ccc(Cl)cc2)cc(C(=O)OC)c1 | 1.4%[46.1 µM] | . | . | ? | .
SMILES | Lassa entry inh | Shiga inhibitor | AMA1 RON2 block | Marburg entry inh | Cycloheximide cs
Cc1ccnc(NC(=O)Cn2cc([N+](=O)[O-])cn2)c1 | 1.3% | 89.1* | 6.4% | ? | 43.5*
CC(=O)NCCC(=O)N1CCc2c([nH]c3ccccc23)C1c1cccc(C)c1 (stereo not given) | -9.2% | 38.3 | -3.9% | ? | 18.7*
CSCC(=O)NC1CCCc2c1cnn2-c1cc(F)cc(F)c1 (stereo not given) | . | 13.8 | -1.1% | . | 14.0*
COc1ccc(/C=C(\NC(=O)c2ccccc2Cl)C(=O)NCCCC(=O)O)cc1 | -18.2%[46.1 µM] | -8.4 | -7.1% | 2.2%[46.1 µM] | 4.9
CC(=O)c1cccc(CN2CCCC(CCC(=O)NCc3ccc(C)o3)C2)c1 (stereo not given) | 3.9% | 2.7 | -19.0% | -4.0%[46.1 µM] | -1.8
COc1ccccc1N1CCN(/N=C/c2cccc(O)c2)CC1 | . | 85.5* | -3.9% | . | 29.0*
CCOc1ccc(-c2nnc(-c3cccs3)o2)cc1 | ? | 129.7* | 1.4% | ? | 44.7*
CCC(=O)N1CCc2cc(S(=O)(=O)NC(C(=O)NCCc3ccc(Cl)cc3)C(C)C)ccc21 (stereo not given) | 5.7%[46.1 µM] | . | . | -0.7%[46.1 µM] | .
CN(C(=O)/C=C/c1cnc2ccccc2c1)C1CCCCC1 | ? | 69.5* | 12.6% | ? | 25.8*
COc1ccc(CCNC2=C(Cl)C(=O)N(CCc3ccc(OC)c(OC)c3)C2=O)cc1OC | ? | -7.8 | 13.4% | ? | 15.4
CCCCNC(=O)CN1C(=O)c2cccc(N)c2C1=O | 7.8% | 12.2 | 6.7% | 12.7%[46.1 µM] | 6.2
CCOC(=O)CCc1c(C)c2ccc(OC3CCCCC3=O)cc2oc1=O (stereo not given) | 31.4% | 27.2 | -1.1% | -3.2% | 21.1*
C=C1C(C(=O)Nc2ccc(OCC)cc2)C1C(=O)Nc1ccc(OCC)cc1 (stereo not given) | 22.9%[46.1 µM] | 14.7 | 23.8% | -23.0%[46.1 µM] | -3.2
CN(C)c1cccc2c1C(=O)c1ccccc1C2=O | ? | 27.1 | 11.2µM* | 0.6% | 13.3*
C/C(Cn1nnc([N+](=O)[O-])n1)=N\NC(=O)c1cccc(Cl)c1 | ? | 43.6* | 7.0% | ? | 20.2*
Oc1ccc(NC(=S)N=Nc2c(O)[nH]c3ccc(Br)cc23)cc1 | 11.2µM* | 24.2 | 38.5% | ? | 11.7
Cc1ccc(C)c(NC(=O)/C(C#N)=C/c2cn(CC(=O)NCc3ccco3)c3ccccc23)c1 | -17.1% | -12.7 | 5.0% | ? | -3.1
CCOC(=O)c1sc(NC(=O)c2ccco2)nc1C | -12.8% | 12.0 | 0.0% | 17.6% | 16.5
Cc1ccc2c(=O)cc(C(=O)Nc3ccc(S(=O)(=O)Nc4onc(C)c4C)cc3)oc2c1 | -0.2%[46.1 µM] | -5.6 | -1.9% | 1.6%[46.1 µM] | -4.7
COc1ccc(OC)c(NC(=O)CSc2ncnc3sc(C)cc23)c1 | -16.3% | . | -8.8% | ? | .
COc1ccc(C(=O)Nc2ccc3c(c2)N(C2CCCC2)C(=O)c2ccccc2S3)cc1OC | 1.26µM* | . | . | . | .
CC(C)(C)C(=O)NC(NC(=S)Nc1sc2c(c1C#N)CCCC2)C(Cl)(Cl)Cl (stereo not given) | 1.0% | 16.7 | 7.3% | -27.8% | -2.7
[O-]/[N+](=C\c1ccccc1)c1ccc(Br)cc1 | . | . | -10.0% | . | .
CCN(CC)C(=O)c1cccc(-c2csc(C(C)(O)c3cccc(F)c3)n2)c1 (stereo not given) | . | . | -1.8% | . | .
O=C1OC2(c3ccc(O)cc3Oc3cc(O)ccc32)c2ccccc21 | . | -6.2 | . | . | -4.7
CC(=O)N1CCCc2ccc(NC(=O)c3ccc(C(F)(F)F)cc3)cc21 | 26.2%[46.1 µM] | . | . | . | .
O=C(Nc1cccc(C(F)(F)F)c1)C1Cc2c(-c3ccccc3Oc3ccccc3)ccnc2O1 (stereo not given) | . | . | -4.2% | . | .
O=C(CCCCCCCC(=O)N1CCCCCC1)N1CCCCCC1 | -17.7% | . | 3.8% | -7.6% | .
Cc1cccc(-c2nnc(SCC(=O)N3CCCCC3)o2)c1 | 18.8%[46.1 µM] | . | . | ? | .
